# Experimental data from PubChem BioAssay.
# Where “and” joins values, the source holds several entries; their conditions need not be identical. Equal values may be shown once. Where a structure was tested more than once in an assay, its records may differ in their call. Calls of active or inactive are those of the source. Unless noted, no stated cut-off is given here; in the data, active means inhibition above about 80%; inactive means the rest.
# How the values were obtained:
# [1] = viability loss with induced miR-34 in A549 – imaging, A549 dox-inducible miR-34, nuclei and caspase counts, primary screen (AID 1347080;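 active means compounds whose cell count with miR-34 switched on is under 0.7 times the count with it off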); details: A549 miR-34 inducible, Hoechst nuclei count, 48 h
# [2] = MELAS cybrid and Rieske KO viability enhancers – cell-based, MELAS cybrids, Rieske KO mouse fibroblasts, CellTiter-Glo, primary screen (AID 1508586;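 active means mean z-score across replicates of 1.96 or higher in either the MELAS or the Rieske mutant cell line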;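 further: z relative to plate mean and SD of compound and empty wells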); details: low glucose
# [3] = growth inhibition, single agent or in combination, cell-based, chromothripsis tumors, cisplatin or BGB combos (AID 1671449); details: LFS_MB_P medulloblastoma cells;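 further: cells exposed for 96 hours; 0% = vehicle DMSO and 100% = killing by high DMSO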
# [4] = growth inhibition, single agent and combos, cell-based, chromothripsis tumors, cisplatin or BGB combos (AID 1671450); details: HDN33 neuroblastoma cells, stronger effect = higher value;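 further: cells exposed to compound for four days; 0% = vehicle DMSO and 100% = cell killing by high DMSO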
# [5] = growth inhibition, single agents and combos, ICB984, cell-based, cisplatin or BGB combos, synergistic combos for chromothripsis tumors (AID 1671451; call rule not given here;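 further: cells exposed for 96 hours before readout; 0% = vehicle DMSO and 100% = killing by high DMSO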); details: ICB984 medulloblastoma cells, drug combinations, stronger effect = higher value
# [6] = growth inhibition, single agents and combos, LFS_MB_1R, cell-based, cisplatin or BGB combos, synergistic combos for chromothripsis tumors (AID 1671452); details: LFS_MB_1R medulloblastoma cells, stronger effect = higher value;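 further: cells exposed for 96 hours before readout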
# [7] = growth inhibition, single agents and combos, HTB85, cell-based, BGB or cisplatin IC20 combos, synergistic combos for chromothripsis tumors (AID 1671453); details: HTB85 osteosarcoma cells, drug combinations, stronger effect = higher value;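 further: cells exposed for 96 hours before readout; 0% = vehicle DMSO and 100% = high DMSO killing control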
# [8] = growth inhibition, single agents and combos, CRL2098, cell-based, BGB or cisplatin IC20 combos, synergistic combos for chromothripsis tumors (AID 1671454); details: CRL2098 osteosarcoma cells, drug combinations, stronger effect = higher value;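 further: cells exposed for 96 h before readout; 0% = vehicle DMSO and 100% = killing by high DMSO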
# [9] = growth inhibition, single agents and combos, HD-MB03, cell-based, BGB or cisplatin IC20 combos, synergistic combos for chromothripsis tumors (AID 1671455; in the data active means inhibition above about 83%;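 further: 0% = vehicle DMSO and 100% = high DMSO as cytotoxic control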); details: HD-MB03 medulloblastoma cells, stronger effect = higher value
# [10] = growth inhibition, single agents and combos, UWB1.289, cell-based, BGB or cisplatin combos, synergistic combos for chromothripsis tumors (AID 1671456); details: UWB1.289 ovarian carcinoma cells, stronger effect = higher value;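 further: cells exposed to compound for four days; 0% = vehicle DMSO and 100% = killing by high DMSO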
# [11] = growth inhibition, single agents and combos, LFS_MB_2R, cell-based, cisplatin combos, synergistic combos for chromothripsis tumors (AID 1671457); details: LFS_MB_2R medulloblastoma cells, stronger effect = higher value;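 further: cells exposed to compound for four days before readout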
# [12] = growth inhibition, MDA-MB-436, cell-based, BGB or cisplatin combos, synergistic combos for chromothripsis tumors (AID 1671458; call rule not given here;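 further: cells exposed for 96 hours; 0% = vehicle DMSO and 100% = killing by high DMSO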); details: MDA-MB-436 breast carcinoma growth inhibition, drug combinations, stronger effect = higher value
# [13] = UWB1.289_BRCA1 ovarian cancer growth, cell-based, BGB or cisplatin combinations (AID 1671459); details: UWB1.289 BRCA1 ovarian carcinoma, drug combinations, stronger effect = higher value
# [14] = drug combination toxicity in non-malignant astrocytes – cell-based, BGB or cisplatin IC20 combos, cytotoxicity control for chromothriptic childhood tumor combination screen (AID 1671460); details: Human astrocytes, viability inhibition, drug combinations, at 0.5 µM, stronger effect = higher value;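 further: cells exposed to compounds for 96 hours before viability readout; 0% = vehicle and 100% = killing control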
# [15] = BT084 cell growth, single and combined drugs, ICGC_MB145, cisplatin and BGB IC40 combos (AID 1671461); details: BT084 medulloblastoma cells, drug combinations, stronger effect = higher value;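 further: cells exposed to drugs for 96 hours; 0% = vehicle DMSO and 100% = high DMSO full killing control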
# [16] = RCMB18 cell growth, single agent and combined, cisplatin and BGB IC40 combos (AID 1671462); details: RCMB18 medulloblastoma cells, stronger effect = higher value;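 further: cells exposed to compound for four days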
# [17] = CRL1545 cell growth, single agent and combined, cisplatin and BGB IC20 combos (AID 1671464); details: CRL1545 osteosarcoma cells, stronger effect = higher value;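 further: cells exposed to compound for 96 hours before readout; 0% = vehicle DMSO and 100% = high DMSO killing control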
# [18] = compounds altering viability of human ES cells (AID 493140; call rule not given here;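 further: cells exposed to compounds for four days before counting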); details: human embryonic stem cell survival screen; stronger effect = higher value
# [19] = P. berghei load reduction in hepatocytes – cell-based, HepG2, luciferase luminescence, HepG2 viability, primary screen (AID 624349; in the data active means parasite load remaining mostly below about 12%, no sharp cut-off; inactive means mostly above about 10%;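 further: 100% = mean of DMSO negative control wells on the same plate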); details: P. berghei liver stage in HepG2, luciferase luminescence, concentration not given here; parasite load remaining: stronger effect = lower value; viability: measured here: HepG2 viability without parasites
# [20] = stronger effect = lower value, cell number ratio, induced over uninduced
# [21] = measured here: relative caspase fold change +Dox/-Dox
# [22] = measured here: total cells with miR-34 induction, stronger effect = lower value
# [23] = measured here: total cells without miR-34 induction
# [24] = MELAS cybrid survival, CellTiter-Glo 48 h, stronger effect = higher value
# [25] = Rieske KO mouse fibroblast survival, CellTiter-Glo 72 h
# [26] = measured here: combination with BGB IC40, at 0.05 µM
# [27] = measured here: with BGB IC20 combination, at 0.5 µM
# [28] = measured here: with cisplatin IC20 combination, at 0.5 µM
# [29] = measured here: combination with cisplatin, at 0.5 µM
# [30] = measured here: combination with cisplatin, at 5 µM
smiles,measurement,setting,value
COc1ccc(CC(N)C(=O)NC2C(CO)OC(n3cnc4c(N(C)C)ncnc43)C2O)cc1 (stereo not drawn),fold change,[1]; [20],1 (inactive)
same,fold change,[1]; [21],0.403
same,cell count,[1]; [22],798
same,cell count,[1]; [23],796
same,z-score,[2]; [24],-0.998 (inactive)
same,z-score,[2]; [25],-2.06
same,inhibition,"[3]; at 0.5 µM, stronger effect = higher value",-25.1% (inactive) and 6.28% (inactive)
same,inhibition,"[3]; measured here: combination with BGB IC20, at 0.005 µM",7.23% and -8.63%
same,inhibition,"[3]; measured here: combination with BGB IC40, at 0.005 µM",-30.8% and -22.1%
same,inhibition,[3]; [26],-25.1% and 4.36%
same,inhibition,"[3]; measured here: combination with cisplatin, at 0.5 µM, stronger effect = higher value",-20.6% and 32.4%
same,inhibition,"[3]; measured here: combination with cisplatin, at 5 µM, stronger effect = higher value",120% and 124%
same,inhibition,"[4]; BGB combo, at 5 µM",100% and 99.9%
same,inhibition,[4]; at 0.5 µM,75.5% (inactive) and 96.4% (active)
same,inhibition,"[4]; cisplatin combo, at 5 µM",99.9% and 100%
same,inhibition,[4]; [27],78.8% and 94.9%
same,inhibition,[4]; [28],74% and 96.7%
same,inhibition,"[4]; single agent, at 5 µM",99.9% and 100%
same,inhibition,"[5]; BGB IC20 combo, at 0.005 µM",14.3% and 49.6%
same,inhibition,"[5]; BGB IC40 combo, at 0.005 µM",37% and 55.6%
same,inhibition,"[5]; BGB IC40 combo, at 0.05 µM",100%
same,inhibition,[5]; at 0.5 µM,-26.8% (inactive) and -23.9% (inactive)
same,inhibition,"[5]; cisplatin combo, at 0.05 µM",101% and 100%
same,inhibition,"[5]; cisplatin combo, at 0.5 µM",-24.2% and -19.9%
same,inhibition,"[5]; cisplatin combo, at 5 µM",-8.56% and -29.6%
same,inhibition,"[5]; measured here: 5 uM single agent, at 5 µM",-9.41% and -1.15%
same,inhibition,[6]; at 0.5 µM,31.4% (inactive) and 64.5% (inactive)
same,inhibition,[6]; [26],0.687% and -51.1%
same,inhibition,[6]; [29],59.4% and 79.7%
same,inhibition,[6]; [30],102% and 99%
same,inhibition,[7]; at 0.5 µM,82.9% (active) and 95.9% (active)
same,inhibition,"[7]; measured here: with BGB IC20, at 0.5 µM",84.1% and 96.2%
same,inhibition,"[7]; measured here: with BGB IC20, at 5 µM",100%
same,inhibition,"[7]; measured here: with cisplatin IC20, at 0.5 µM",80.8% and 96.9%
same,inhibition,"[7]; measured here: with cisplatin IC20, at 5 µM",99.9% and 100%
same,inhibition,"[7]; single agent, at 5 µM",100%
same,inhibition,[8]; at 0.5 µM,56.1% (inactive) and 91.8% (active)
same,inhibition,"[8]; measured here: combination with BGB at IC20, at 0.5 µM",67.8% and 88.9%
same,inhibition,"[8]; measured here: combination with cisplatin at IC20, at 0.5 µM",54.9% and 94.1%
same,inhibition,[9]; at 0.5 µM,87.7% (active) and 99.6% (active)
same,inhibition,"[9]; measured here: combo with BGB at IC20, at 0.5 µM",88.7% and 99.3%
same,inhibition,"[9]; measured here: combo with cisplatin at IC20, at 0.5 µM",91.5% and 99.7%
same,inhibition,[10]; at 0.5 µM,50% (inactive) and 83.6% (active)
same,inhibition,"[10]; measured here: inhibition with BGB combination, at 0.05 µM",-13.6% and -16.5%
same,inhibition,"[10]; measured here: inhibition with cisplatin combination, at 0.05 µM",-12.2% and -18.5%
same,inhibition,[11]; at 0.5 µM,29.8% (inactive) and 56.9% (inactive)
same,inhibition,[11]; [29],55.5% and 77.6%
same,inhibition,[11]; [30],108% and 104%
same,inhibition,[12]; at 0.5 µM,57.5% (inactive) and 76.7% (inactive)
same,inhibition,"[12]; measured here: BGB combination, at 0.5 µM",54.4% and 71.5%
same,inhibition,"[12]; measured here: BGB combination, at 5 µM",97.5% and 96%
same,inhibition,"[12]; measured here: cisplatin combination, at 0.5 µM",53% and 76.1%
same,inhibition,"[12]; measured here: cisplatin combination, at 5 µM",98.3% and 97.8%
same,inhibition,"[13]; BGB combination, concentration series, at 5 µM",117% and 113%
same,inhibition,[13]; at 0.5 µM,59% (inactive) and 95.4% (active)
same,inhibition,"[13]; cisplatin combination, concentration series, at 5 µM",117% and 111%
same,inhibition,[14],40.4% (inactive) and 94.2% (active)
same,inhibition,[14]; measured here: combo with BGB IC20,44.5% and 93.9%
same,inhibition,[14]; measured here: combo with cisplatin IC20,14.8% and 91.4%
same,inhibition,[15]; at 0.5 µM,25.7% (inactive) and 46.2% (inactive)
same,inhibition,"[15]; cisplatin combination, at 0.5 µM",43% and 48.9%
same,inhibition,"[15]; cisplatin combination, at 5 µM",88.5% and 94%
same,inhibition,"[15]; measured here: BGB IC40 combination 0.05 uM, at 0.05 µM",-4.12% and 46.7%
same,inhibition,"[15]; single agent, at 5 µM",105% and 104%
same,inhibition,[16]; at 0.5 µM,33.4% (inactive) and 51.8% (inactive)
same,inhibition,"[16]; cisplatin combo, at 5 µM",76% and 95.5%
same,inhibition,"[16]; measured here: BGB IC40 combination, at 0.05 µM",-32% and 8.46%
same,inhibition,[16]; [29],49.2% and 73.8%
same,inhibition,"[16]; single agent, at 5 µM",95.9% and 95.4%
same,inhibition,[17]; at 0.5 µM,86.2% (active) and 95.7% (active)
same,inhibition,[17]; [27],92.5% and 96.5%
same,inhibition,[17]; [28],82.6% and 95.3%
same,inhibition,"[17]; single agent, at 0.05 µM",-45.7% and -4%
same,inhibition,"[17]; single agent, at 5 µM",100% and 99.7%
c1ccc(CNc2ncnc3nc[nH]c23)cc1,survival,[18],39 (inactive)
same,parasite load remaining,[19],31% (inactive) and 123% (inactive)
same,viability,[19],49.8% and 87.6%
same,fold change,[1]; [20],1.05 (inactive)
same,fold change,[1]; [21],1.32
same,cell count,[1]; [22],8060
same,cell count,[1]; [23],7640
same,z-score,[2]; [24],2.23 (active)
same,z-score,[2]; [25],0.15
